GLD-1 TGE inh = GLD-1-TGE RNA interaction inhibition (C. elegans); Q17339; purified GLD-1 + fluorescein TGE RNA, fluorescence polarization; inhibition, % at 5.96 µM; actives 0.44% (n = 320,000); AID 2280;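 active = percent inhibition above a per-plate cutoff, the plate mean of test compounds plus 3 SD, cut at about 30% in these data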;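 also: 0% = DMSO wells with GLD-1 and probe and 100% = wells lacking GLD-1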
Target sequence (Q17339 whole entry, looked up): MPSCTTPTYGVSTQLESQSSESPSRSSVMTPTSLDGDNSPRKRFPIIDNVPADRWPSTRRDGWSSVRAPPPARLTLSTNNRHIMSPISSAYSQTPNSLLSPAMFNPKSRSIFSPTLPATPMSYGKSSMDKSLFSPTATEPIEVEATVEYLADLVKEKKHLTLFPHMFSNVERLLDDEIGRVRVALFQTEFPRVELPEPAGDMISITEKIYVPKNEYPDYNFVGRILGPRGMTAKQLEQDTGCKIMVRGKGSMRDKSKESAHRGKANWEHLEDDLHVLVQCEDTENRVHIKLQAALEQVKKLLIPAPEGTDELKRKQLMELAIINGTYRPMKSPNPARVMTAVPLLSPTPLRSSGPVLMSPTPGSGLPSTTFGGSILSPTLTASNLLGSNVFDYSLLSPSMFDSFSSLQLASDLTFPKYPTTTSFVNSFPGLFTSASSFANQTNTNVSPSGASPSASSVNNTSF
Mcl1-Bid inh = Mcl-1/Bid interaction inhibition. inhibition, % at 21.7 µM. TR-FRET Mcl-1/Bid-Dy647 peptide binding, 1536-well. actives 0.97% (n = 220,000). Q07820;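 active = compounds that cut the binding signal by more than half at the single screening dose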;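 also: His-tagged Mcl-1 with europium anti-His antibody binding Bid BH3 peptide; 0% = Mcl-1 plus peptide wells and 100% = peptide-only wells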
Mcl1-Noxa inh = disrupts binding of human Mcl-1 to Noxa peptide | actives 1.5% (n = 220,000) | TR-FRET Mcl-1/Noxa peptide binding, 2 h | AID 1022 | inhibition, % at 21.7 µM | Q07820;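 active = compounds that cut the protein-peptide binding signal by more than 50% relative to plate controls in a single-dose test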;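 also: His-tagged Mcl-1 with rhodamine Noxa BH3 peptide and terbium anti-His antibody; 0% = Mcl-1 plus Noxa peptide wells and 100% = peptide-only wells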
Bcl-xL primary = inhibitors of human Bcl-xL; actives 0.7% (n = 320,000); inhibition, % at 10.9 µM; Q07817; AID 2129; GST-Bcl-xL / FITC-Bim BH3 peptide fluorescence polarization;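 active = inhibition above the mean of all tested compounds plus 3 SD, cutoff set per campaign, cut at about 30% in these data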;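 also: 0% = DMSO wells and 100% = unlabeled Bim-BH3 peptide competitor; inhibitors lower millipolarization by displacing the labeled peptide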
MCL1-BIM inh = MCL1-BIM-BH3 interaction inhibition (human). Q07820. GST-MCL1 / FITC-Bim-BH3 fluorescence polarization. inhibition, % at 10.9 µM. actives 0.68% (n = 320,000);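 active = inhibition above the mean inhibition of all tested compounds plus 3 SD, set per campaign, cut at about 40% in these data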;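 also: 0% = DMSO wells and 100% = unlabeled Bim-BH3 peptide control; higher means more loss of mP so more displacement of Bim peptide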
Bim-Mcl-1 = disrupts Bim peptide binding to human Mcl-1 | Q07820 | inhibition, % at 10 µM | AID 1009 | Bead-based flow cytometry, Bim peptide-Mcl-1 binding | actives 0.1% (n = 190,000); in the data active = inhibition above about 40%;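 also: 0% = no compound tracer wells and 100% = peptide blocker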
BCLXL inh confirm = Bcl-xL (human) inhibition, MCL1 counter-screen confirmation | shares compounds with MCL1-BIM inh | actives 54% (n = 1,700) | AID 2166 | inhibition, % at 10.9 µM | GST-Bcl-xL / FITC-Bim BH3 peptide FP binding;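 active = inhibition above a cutoff equal to the mean inhibition of all tested compounds plus 3 SD, cut at about 30% in these data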;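 also: 0% = DMSO wells and 100% = unlabeled Bim BH3 control peptide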
MCL1 BIM confirm = confirmation of human MCL1 and BIM-BH3 interaction inhibitors; actives 61% (n = 1,700); inhibition, % at 10.9 µM; GST-MCL1 / FITC-Bim-BH3 fluorescence polarization; shares compounds with MCL1-BIM inh;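 active = inhibition above the average of all tested compounds plus 3 SD, cut at about 40% in these data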;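 also: 0% = DMSO wells and 100% = unlabeled Bim-BH3 control peptide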
GLD-1 TGE cf = confirmation of C. elegans GLD-1 TGE RNA binding inhibitors. actives 10% (n = 550). shares compounds with GLD-1 TGE inh. inhibition, % at 5.96 µM. AID 2459. GLD-1/FL-TGE RNA fluorescence polarization, biochemical;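 active = average inhibition across triplicates above the hit cutoff set in the primary screen, cut at about 32% in these data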;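 also: 0% = GLD-1 with RNA probe and DMSO and 100% = wells lacking GLD-1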
Active calls of the source: *; nt = not tested or not shown. An excerpt weighted towards active compounds, which were near 2.3% of everything screened.

SMILES	GLD-1 TGE inh	Mcl1-Bid inh	Mcl1-Noxa inh	Bcl-xL primary	MCL1-BIM inh	Bim-Mcl-1	BCLXL inh confirm	MCL1 BIM confirm	others
COc1ccc2nc(C)cc(SCC(=O)N/N=C/c3ccccc3)c2c1	3	8	-14	2	2	-4	nt	nt
CCOC(=O)Cn1c(=O)c(-c2cc(Br)ccc2N)nc2ccccc21	37*	-35	13	70*	82*	nt	108*	132*	GLD-1 TGE cf=50*
CCOC(=O)c1[nH]cnc1N=Nc1c(O)ccc2ccccc12	60*	-49	24	103*	93*	-1	75*	84*	GLD-1 TGE cf=32*
CC1CCC(NC(=O)CNC(=O)Cc2cccc3ccccc23)CC1 (stereo unspecified)	7	nt	nt	0	2	nt	nt	nt
COC(=O)c1sc(S(=O)(=O)NC(Cc2ccccc2)C(=O)O)c(C(=O)OC)c1C (stereo unspecified)	-7	nt	nt	6	2	nt	nt	nt
Cc1cccn2c(=O)c3cc(C#N)c(=NC(=O)c4cccs4)n(CCCOC(C)C)c3nc12	57*	3	19	71*	74*	nt	21	28	GLD-1 TGE cf=28
CC(C)Sc1nc(N2CCOCC2)c2c(c1C#N)CC(C)(C)N(C)C2	39*	-14	14	50*	50*	0	22	36	GLD-1 TGE cf=2
CC(C(=O)Nc1ccc(C(=O)O)c(O)c1)N1C(=O)/C(=C\c2ccco2)SC1=S (stereo unspecified)	32*	nt	nt	47*	91*	nt	46*	80*	GLD-1 TGE cf=5
O=C1NC(=S)N/C1=C/c1cc2c(cc1[N+](=O)[O-])OCO2	42*	nt	nt	53*	67*	nt	10	14	GLD-1 TGE cf=0
N#CC1=C(N)C(C#N)(C#N)C(c2cccnc2)C2COCC=C12 (stereo unspecified)	23	-38	-2	27	28	-2	nt	nt
O=C(O)c1ccc(N=Cc2c(O)ccc3oc4c(c23)CCCC4)cc1	10	-16	20	4	4	nt	nt	nt
CCOC(=O)C1C(c2ccc3c(c2)OCO3)NC(=O)NC1(O)C(F)(F)F (stereo unspecified)	33*	-6	-2	60*	55*	-1	1	-3	GLD-1 TGE cf=-10
Cc1ccc(S(=O)(=O)Nc2cc3c4c(c2)CCC(=O)N4CCC3)cc1	-2	nt	nt	3	-1	nt	nt	nt
Cc1cccn2c(=O)c3cc(C#N)c(=NC(=O)c4ccncc4)n(CCCOC(C)C)c3nc12	44*	14	6	73*	87*	-1	43*	48*	GLD-1 TGE cf=28
CCn1c(CSc2nnc3ccccn23)nc2cc(C(=O)O)ccc21	95*	-14	23	99*	110*	0	64*	86*	GLD-1 TGE cf=32*
NNC(=O)c1cc(O)c(O)c(O)c1	4	-83	73*	25	54*	8	34*	46*
CCCn1c(/N=C/c2c[nH]c3ccccc23)nc2ccccc21	40*	18	17	80*	83*	0	10	4	GLD-1 TGE cf=1
N#CC1=C(N)C(C#N)(C#N)[C@H](c2c(F)cccc2F)[C@H]2CC3(CC=C12)OCCO3	55*	-17	-4	58*	62*	1	35*	34	GLD-1 TGE cf=19
COc1ccc(OC)c(NC(=O)c2csc(Cl)c2OC)c1	-6	nt	nt	3	4	nt	nt	nt
O=C(CSC1=Nc2ccccc2C2=NC(CC(=O)NC3CCCCC3)C(=O)N12)NCc1ccco1 (stereo unspecified)	35*	-12	10	61*	63*	0	46*	56*	GLD-1 TGE cf=29
Cc1nn(-c2ccccc2[N+](=O)[O-])c(=O)c2ccccc12	10	2	2	10	2	0	nt	nt
COc1ccc(-c2ccc(-c3noc(-c4ccccc4)n3)c(OC)n2)cc1	0	-6	-11	3	-5	1	nt	nt
COCCN1C(=O)N[C@@H](c2ccccc2)[C@H](C(=O)OC)[C@H]1C	2	nt	nt	10	5	nt	nt	nt
CCCc1nnc(SCC(=O)Nc2cccc(Cl)c2Cl)o1	2	nt	nt	3	3	nt	nt	nt
Nc1nc(Cl)cc(NCCc2ccccc2)n1	3	-16	-28	3	9	1	nt	nt
O=C1c2ccccc2-c2onc3ccc(NCc4ccco4)c1c23	165*	57*	9	165*	199*	35	162*	188*
O=C(COC(=O)c1cccc(Br)c1)NCc1ccco1	1	nt	nt	nt	nt	nt	nt	nt
Cc1ccnc(Nc2nc(-c3ccc(Cl)cc3)cs2)c1	32*	nt	nt	23	52*	nt	2	-2	GLD-1 TGE cf=-4
